From PubChem BioAssay (Tox21)
A number with no mark means an inactive call. Calls of active or inactive are those of the source. Calls come from the whole dose curve; as a rule, active = well fitted curve in the direction sought with a large enough effect in the repeat runs; inconclusive = weak or mixed curves; inactive = flat fitted curve, though single readings scatter.

Experiment: qHTS assay to test for compound auto fluorescence at 460 nm (blue) in HepG2 cells (AID 720687)
Details: autofluorescence 405/460 nm, 1 h; series mostly up to 46 µM; fluorescence, % of fluorescent control: at the top concentration
From the text: U.S. Tox21 Program National Center for Advancing Translational Sciences [NCATS] NIH Chemical Genomics Center [NCGC] U.S. Environmental Protection Agency [EPA] National Institutes of Environmental Health Sciences [NIEHS] National Toxicology Program [NTP] U.S. Food and Drug Administration [FDA] Tox21 Assay Overview: Compound auto fluorescence often interferes with screening of the compound library against various biological targets and signaling pathways. Some of these compounds may have fluorophoric properties. Such properties may interfere with the assay outputs resulting in false positives and/or negatives. To decrease such complications and ensure the compound activities are relevant in terms of biological response, the Tox21 10K compound library was screened for auto fluorescence. From the fluorophores used as reporter signals in our screening assays, the auto fluorescence equivalencies of compounds against three fluorophores have been evaluated: Triamterene, Fluorescein and Rose Bengal sodium for blue, green and red fluorescence, respectively. The fluorescence intensities were measured using Excitation/Emission wavelengths at 405/460nm, 485/535nm and 540/590nm for blue, green and red labels, respectively. This assay includes the blue fluorescence data.
Tox21 Assay Protocol Summary: 2,000 HepG2 cells in 5 uL of culture medium (MEM containing 10% FBS) per well were dispensed into black wall/clear bottom 1536-well plates using a Multidrop Combi Dispenser (ThermoFisher Scientific, Waltham, MA). The assay plates were incubated overnight at 37 C to allow cell attachment to the well bottom, followed by the transfer of 23 nL compound or DMSO vehicle by a pintool work station (Kalypsys , San Diego, CA). After the assay plates were incubated for 1 hr at 37 C and 5% CO2, fluorescence intensities in the assay plates were measured by an Envision (PerkinElmer, Shelton, CT) plate reader using three labels for measuring blue, green and red fluorescence at […] 460, 535 and 590 nm respectively.
% is set by controls: 0 for no effect and ±100 for the full control effect.

Structure (SMILES) | fluorescence, % of fluorescent control | outcome
CCOC(=O)Oc1c(OC)cc(C(=O)O[C@@H]2C[C@@H]3CN4CCc5c([nH]c6cc(OC)ccc56)[C@H]4C[C@@H]3[C@H](C(=O)OC)[C@H]2OC)cc1OC | 3.95% [at 18.6 µM] | –
CN(C)CCOc1ccccc1Cc1ccccc1 (tested in a mixture with another compound) | 0.033% | –
CO/N=C(\C(=O)N[C@@H]1C(=O)N2C(C(=O)O)=C(CSC(=O)c3ccco3)CS[C@H]12)c1csc(N)n1 | 0.102% | –
CC1CCC(NC(=O)N(CCCl)N=O)CC1 (stereo not given) | -0.154% | –
COc1ccc2cc([C@H](C)CO)ccc2c1 | -0.0038% | –
O=c1[nH]cnc2[nH]cc(CN3CCCCC3)c12 | 0.543% | –
O=P(O)(O)C(Sc1ccc(Cl)cc1)P(=O)(O)O | -0.0587% | –
CN[C@H]1CCc2cc(OC)c(OC)c(OC)c2-c2ccc(OC)c(=O)cc21 | -0.0367% | –
C[C@@H]1C/C=C/C=C/C=C/C=C/[C@H](O[C@@H]2O[C@H](C)[C@@H](O)[C@H](N)[C@@H]2O)C[C@@H]2O[C@](O)(C[C@@H](O)C[C@H]3O[C@@H]3/C=C/C(=O)O1)C[C@H](O)[C@H]2C(=O)O | 0.406% | –
O=P(O)(O)C(O)(Cc1cnc2ccccn12)P(=O)(O)O | 0.0025% | –
CCCCCCCCCCCCCCCCCC(=O)OC[C@@H](O)[C@H]1OC[C@H](O)[C@H]1O | -0.0256% | –
CN1CCN(CCCN2c3ccccc3Sc3ccccc32)CC1 | 0.019% | –
CC(O)CN(C)C (stereo not given) | -0.139% | –
O=C(OC1C[C@@H]2CC3C[C@H](C1)N2CC3=O)c1c[nH]c2ccccc12 (stereo not given in full) | -0.0967% | –
O=C(CCCN1CCC(C(=O)c2ccc(F)cc2)CC1)c1ccc(F)cc1 | 0.0544% | –
O=S(=O)(O)c1cc(O)c2c(N=Nc3ccc(Nc4ccccc4)c4c(S(=O)(=O)O)cccc34)cc(S(=O)(=O)O)cc2c1 | 2.49% | –
Nc1nc(=O)n([C@@H]2CS[C@H](CO)O2)cc1F | 0.165% | –
CC[C@H](C)[C@@H]1NC(=O)[C@H](Cc2ccc(O)cc2)NC(=O)[C@@H](N)CSSC[C@@H](C(=O)N2CCC[C@H]2C(=O)N[C@@H](CC(C)C)C(=O)NCC(N)=O)NC(=O)[C@H](CC(N)=O)NC(=O)[C@H](CCC(N)=O)NC1=O | -0.117% | –
CC(=O)Nc1c(I)c(C(=O)N[C@H]2C(O)O[C@H](CO)[C@@H](O)[C@@H]2O)c(I)c(N(C)C(C)=O)c1I (stereo not given in full) | 0.144% [at 18.6 µM] | –
C#C[C@]1(O)CC[C@H]2[C@@H]3CCC4=C(CCC(=O)C4)[C@H]3CC[C@@]21C | 0.0727% [at 18.6 µM] | –

Structure (SMILES) | fluorescence, % of fluorescent control | outcome
CN=C1C=CC(=C(c2ccc(N(C)C)cc2)c2ccc(N(C)C)cc2)C=C1 | -0.139% | –
O=C1CCC(=O)N1CO | 0.0002% | –
CCCCCCCCCCCCCCCCCCOP(=O)([O-])OC1CC[N+](C)(C)CC1 | -0.145% [at 18.6 µM] | –
CO/N=C(\C(=O)N[C@@H]1C(=O)N2C(C(=O)OCOC(=O)C(C)(C)C)=C(/C=C\c3scnc3C)CS[C@H]12)c1csc(N)n1 | 0.167% | –
O=C(CO)[C@@H](O)[C@H](O)[C@@H](O)C(=O)O | -0.0379% | –
Nc1ccn(C[C@@H](CO)OCP(=O)(O)O)c(=O)n1 | -0.176% | –
Oc1cc(O)cc(O)c1 | 0.35% | –
COc1cc2c(cc1OC)CC(=O)N(CCCN(C)C[C@H]1Cc3cc(OC)c(OC)cc31)CC2 | 0.11% | –
CCCCCCCCCCCCCCCC(=O)OCCC1CCN(CCCN2c3ccccc3Sc3ccc(S(=O)(=O)N(C)C)cc32)CC1 | -0.137% | –
O=C(O)CN(CC(=O)O)CC1=CC2C(=CC1=O)Oc1cc(O)c(CN(CC(=O)O)CC(=O)O)cc1C21OC(=O)c2ccccc21 (stereo not given) | 1.25% | –
CC(=O)[C@]1(O)Cc2c(O)c3c(c(O)c2[C@@H](O[C@H]2C[C@H](N)[C@H](O)[C@H](C)O2)C1)C(=O)c1c(O)cccc1C3=O | – | inactive
C=CCOc1ccc(CC(=O)O)cc1Cl | -0.0547% | –
CNC(=O)c1c(I)c(C(=O)NCC(=O)Nc2c(I)c(C(=O)O)c(I)c(C(=O)NCCO)c2I)c(I)c(N(C)C(C)=O)c1I | 0.0462% | –
CCN(CC)c1ccc(N=Nc2ccc(S(=O)(=O)N(C)C)cc2)c(S(=O)(=O)NCC[n+]2ccccc2)c1 | 0.0102% | –
COc1c(O[C@@H]2O[C@H](CO)[C@@H](O)[C@H](O)[C@H]2O)cc2c(c1OC)-c1ccc(SC)c(=O)cc1[C@@H](NC(C)=O)CC2 | 0.0633% [at 18.6 µM] | –
O=C(NNCS(=O)(=O)O)c1ccncc1 | 0.0681% | –
CO[C@H]1C[C@H](O[C@@H]2/C(C)=C/C[C@@H]3C[C@@H](C[C@]4(CC[C@H](C)[C@@H](C5CCCCC5)O4)O3)OC(=O)[C@@H]3C=C(C)/C(=N/O)[C@H]4OC/C(=C\C=C\[C@@H]2C)[C@]43O)O[C@@H](C)[C@@H]1O | 0.0036% | –
CC#CCC(C)[C@H](O)/C=C/[C@@H]1[C@H]2C/C(=C/CCCC(=O)O)C[C@H]2C[C@H]1O (stereo not given in full) | 0.0513% | –
O=C(O)CC/C=C\CC[C@@H]1[C@@H](N2CCCCC2)[C@@H](O)C[C@@H]1OCc1ccc(-c2ccccc2)cc1 | 0.0198% | –
O=C(NOC[C@H](O)CO)c1ccc(F)c(F)c1Nc1ccc(I)cc1F | 0.0706% | –
